# Screening results as filed in PubChem.
# Giardia killer: Small Molecules that selectively kill Giardia lamblia: qHTS; Giardia lamblia trophozoite viability; activity change, % at 7.66 µM, hits read low; hit rate 0.15% among 340,000; in the data active = activity change below about -80%; inconclusive = between about -30% and that limit;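 also: parasites exposed to compound for two days anaerobically before the ATP read; % is scaled to controls: 0 for no effect and ±100 for the full control effect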
#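 Trophozoites 100 cells/well + cpd; 48 hrs, 37 deg C, anaerobic. ATPLite 1-Step added, 15-30 min RT, luminescence read (ATP-based viability).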
# RXFP1 agonist: qHTS Assay for Agonists of the Relaxin Receptor RXFP1; hit rate 0.3% among 370,000; HEK293T-RXFP1 cAMP TR-FRET, 30 min; response scale: percent of porcine relaxin response, buffer zero; AID 2676, 2010; Potency, µM (highest dose often 57.5 µM), without a hit: at the highest dose activation, most hits filed as activators; also: potency is read from the fitted curve at half-maximal effect; % is scaled to controls: 0 for no effect and ±100 for the full control effect; nearly all actives have a fitted effect of over 60% in size
# Target sequence (Q9HBX9 whole entry, looked up): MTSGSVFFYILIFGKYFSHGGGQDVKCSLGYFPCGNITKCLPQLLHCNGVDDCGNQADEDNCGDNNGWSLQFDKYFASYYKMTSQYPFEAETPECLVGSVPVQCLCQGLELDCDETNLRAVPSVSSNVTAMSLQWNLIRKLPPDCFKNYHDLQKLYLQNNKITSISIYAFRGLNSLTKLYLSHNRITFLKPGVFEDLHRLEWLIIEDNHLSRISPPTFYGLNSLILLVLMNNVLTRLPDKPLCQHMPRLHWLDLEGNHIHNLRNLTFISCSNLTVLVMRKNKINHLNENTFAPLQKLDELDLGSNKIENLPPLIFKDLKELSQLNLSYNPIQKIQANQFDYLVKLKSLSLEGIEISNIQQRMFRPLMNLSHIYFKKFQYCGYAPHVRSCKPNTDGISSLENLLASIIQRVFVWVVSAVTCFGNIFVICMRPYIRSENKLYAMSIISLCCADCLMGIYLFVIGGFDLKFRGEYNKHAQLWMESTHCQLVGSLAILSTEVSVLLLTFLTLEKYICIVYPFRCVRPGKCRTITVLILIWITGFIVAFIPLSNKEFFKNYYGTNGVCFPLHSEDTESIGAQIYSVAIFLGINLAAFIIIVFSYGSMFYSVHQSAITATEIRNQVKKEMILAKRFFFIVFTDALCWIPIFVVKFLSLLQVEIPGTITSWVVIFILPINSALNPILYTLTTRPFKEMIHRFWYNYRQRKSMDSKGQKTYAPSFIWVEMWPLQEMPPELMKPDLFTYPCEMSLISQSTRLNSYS
#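 Agonist response is measured as cAMP accumulation in an RXFP1-transfected HEK293T line under PDE4 inhibition. Values are scaled between buffer-only and 29 nM porcine relaxin, and EC50s come from standard Hill equation fits.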
# BRCA1 expr up: qHTS Assay to Identify Small Molecule Activators of BRCA1 Expression. MCF7-BRCA1-FFLuc reporter, luminescence, 48 h; response scale: scaled: vehicle 0%, 10 µM genistein 100%. Potency, µM (highest dose often 46.1 µM), for inactives: top-dose activation, usual class: activators. hit rate 1.1% among 380,000; also: potency is read from the fitted curve at half-maximal effect; nearly all actives have a fitted effect of over 80% in size
#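 Luminescence from a BRCA1-driven firefly luciferase in MCF7 cells was read after 48 h compound exposure at 37 C. Data normalized against DMSO and a 10microM genistein activation control, then curve-fitted across the titration.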
# RXFP1 antag: qHTS Assay for Antagonists of the Relaxin Receptor RXFP1 | HEK293-RXFP1, relaxin-stimulated cAMP HTRF, 30 min; active compounds read low | hit rate 0.59% among 350,000 | Relaxin receptor 1 (Homo sapiens), Q9HBX9 | activity change, negative = inhibition, % at 57.5 µM | AID 1259400, 2018;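 active = activity change of -60% or lower, but not beyond a set lower limit; inconclusive = change between -60% and -40%, or beyond the set limit; inactive = change above -40%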; also: % is scaled to controls: 0 for no effect and ±100 for the full control effect
# NPSR antagonist: qHTS Assay for Antagonists of the Neuropeptide S Receptor: cAMP Signal Transduction. CHO-NPSR cells, cAMP TR-FRET, antagonist mode. Potency, µM (highest dose often 38.3 µM), inactives show at the top dose activity change, negative = inhibition, most hits filed as inhibitors. hit rate 1% among 220,000. AID 1461, 2008; also: potency is read from the fitted curve at half-maximal effect; % is scaled to controls: 0 for no effect and ±100 for the full control effect; nearly all actives have a fitted effect of over 50% in size
# IL-2 act: qHTS of IL-2 Activators. IL-2 activation reporter assay, cell-based qHTS; stimulated with anti-CD3/CD4/CD28 beads; in transgenic mouse T cells. activation, % (series mostly up to about 46 µM). hit rate 0.065% among 360,000; in the data active = activation above about 50%; inconclusive = mostly about 30% to 49%; also: 0% is about no effect
#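 Unstimulated transgenic mouse T cells preincubated 60 min with compound, then stimulated with anti-CD3/anti-CD4-coated beads plus anti-CD28 for 18 h at 37 degrees C. IL-2 response read as EGFP and DsRed fluorescence by plate cytometry.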
# Active calls of the source: *; ? = inconclusive; . = no result given; [ ] = remark or other dose. Hits are enriched below; roughly 1.9% of the tested compounds scored in any of these assays. Unless noted, calls follow the shape of the dose curve; as a rule, active = well fitted curve in the direction sought with a large enough effect; inconclusive = small, poorly fitted or top-dose-only effect, or another doubt; inactive = no such curve, though single readings can be large; an effect the other way counts as inactive or inconclusive.
SMILES,Giardia killer,RXFP1 agonist,BRCA1 expr up,RXFP1 antag,NPSR antagonist,IL-2 act
Cc1cc(-n2c(C)cc(C(=O)CSc3ccccn3)c2C)no1,3,.,4µM*,?,.,-1
Cc1ccc(-n2c(=O)c3ccc(C(=O)NCc4ccccc4Cl)cc3n(Cc3cccc(F)c3)c2=O)cc1,.,32µM*,17%,.,.,.
O=C(O)c1ccc(-n2ncc3c2/C(=C\c2cccc([N+](=O)[O-])c2)CC3)cc1,-10,.,68%,-1,.,-1
CC1CCC/C=C/C(=O)c2c(O)cc(O)cc2CC(=O)O1 (configuration not stated),21,0%,-89%,.,5µM*,0
CC(=O)C(/C=N/c1cc(-c2ccc(C)cc2)nn1-c1ccccc1)=C(\C)O,5,-1%,4µM*,-8,1%,-1
Cc1ccc(NC(=O)C2CCC(CNS(=O)(=O)c3ccc4c(c3)CCCC(=O)N4)CC2)c(C)c1 (configuration not stated),.,0%,-22%,.,.,.
CS(=O)(=O)c1ccc(-c2cn3ccccc3n2)cc1,.,.,.,-4,.,.
Nc1nonc1-c1noc(CCCN2C(=O)c3ccccc3C2=O)n1,-9,0%,4.5µM*,1,-3%[46.1 µM],-2
CN(C)/[N+]([O-])=N/Oc1ccc([N+](=O)[O-])cn1,.,.,0%,.,.,.
O=C(Nc1cnc2ccccn2c1=O)c1ccc(Cl)cc1,9,1%,11µM*,1,-7%[46.1 µM],1
CN(C)c1ccc(/C=C2/CCc3ccccc32)cc1,.,.,-24%,.,.,.
CCc1nnc(NC(=O)c2ccc(OC)cc2OC)s1,-11,3%,-46%,17,-15%[46.1 µM],-1
NNC(=O)C=C1CCN(c2ncc(C(F)(F)F)cc2Cl)CC1,-5,0%,32%,0,-3%[46.1 µM],-2
CCOC(=O)C1=C(O)/C(=C/c2cn(CC(=O)N3CCCC3)c3ccccc23)SC1=Nc1ccccc1,4,0%,-15%,-7,?,219*
Cc1cc(C)nc(SC2=CS(=O)(=O)c3ccccc32)n1,12,0%,-58%,-2,-20%[46.1 µM],0
CSc1ccc(CCNC(=O)CCc2nnc3ccc(NCCCN4CCCC4=O)nn23)cc1,-1,?,-27%,-70*,.,0
c1ccc(CSc2nc3ncccn3n2)cc1,-5,0%,2.5µM*,7,.,1
CCOc1ccc(NC(=O)CCc2c(C)nn(-c3ccc(N4CCCCC4)nn3)c2C)cc1,17,1%,11µM*,-36,.,-3
CCOc1ccccc1C1NC(c2ccc3c(c2)OCO3)=CC(c2ccccc2O)N1 (configuration not stated),8,.,9%,.,.,.
Cc1ccc(S(=O)(=O)N[C@@H](Cc2ccccc2)C(=O)CCl)cc1,14,-2%,-41%,.,20µM*,-1
CC1CCc2c(sc(NC(=O)c3cccs3)c2C(=O)O)C1 (configuration not stated),4,-2%,59%,-4,.,-2
O=C(COC(=O)CNC(=O)C1CCCCC1)NC1CCCC1,9,.,9%,.,.,.
CCCC(=O)OCOC(=O)C1=C(C)NC(C)=C(C(=O)OC)C1c1cccc(Cl)c1Cl (configuration not stated),.,.,.,4,.,.
CC(C)COc1ccc(-c2nnn(CC(=O)N3CCCC3)n2)cc1,11,0%,10µM*,-1,-9%[46.1 µM],1
COc1ccc(Nc2nc(-c3ccccc3O)nc3ccccc23)cc1,10,-1%,-51%,4,.,-5
SMILES,Giardia killer,RXFP1 agonist,BRCA1 expr up,RXFP1 antag,NPSR antagonist,IL-2 act
CCc1ccc(-c2cc(C(=O)Nn3cnnc3)c3ccccc3n2)cc1,-100*,2%,-80%,-8,-17%[46.1 µM],-3
O=C(c1cc(-c2ccc(Cl)c(Cl)c2)on1)N1CCOCC1,-1,-1%,1.3µM*,5,.,1
CC(=O)Nc1ccc(NC(=O)c2nc(SCc3ccccc3F)ncc2Cl)cc1,.,.,-5%,.,.,.
O=C(NC1CCCC1)C1CCCN1C(=O)Nc1ccccc1 (configuration not stated),4,2%,3%,-7,?,1
Cc1c(C(=O)NN2CCCCC2)nn(-c2ccc(Cl)cc2Cl)c1-c1ccc(Cl)cc1,.,.,.,-71*,.,.
COc1cccc(C(=O)NCC(c2ccc(N(C)C)cc2)N2CCOCC2)c1OC (configuration not stated),.,1%,.,-5,.,.
Cc1nc(-c2ccc(C(=O)Nc3ccccc3F)cc2)cs1,?,6%,10µM*,-33,-3%,0
COc1ccc(NC(=O)Nc2ccc3c(c2)CCC3)cc1,7,0%,2.5µM*,0,.,-2
CC(C)(C)c1ccc(-c2nc(C#N)c(NCCCn3ccnc3)o2)cc1,9,0%,-97%,-7,?,-2
CCCc1ccc(-c2cc(C(=O)NN3CCOCC3)c3ccccc3n2)cc1,-13,0%,14µM*,0,-16%[46.1 µM],1
CC(O)CNCCCOc1ccc(Cl)cc1C(C)(C)C (configuration not stated),9,-1%,-67%,-61*,15%,-5
c1ccc(Oc2cc(-c3ccccc3)ncn2)cc1,9,0%,11µM*,-9,-15%[46.1 µM],0
O=C(Nc1ccccc1Cl)c1ccn[nH]1,-17,-1%,13µM*,-13,4%[46.1 µM],0
O=C(CSc1ccccn1)Nc1ccc2c(c1)OCO2,-18,3%,72%,-11,11%,-1
CN1C(=O)/C(=C/c2ccc(O)c([N+](=O)[O-])c2)N(C)C1=S,-91*,0%,-9%,-7,-28%,-3
O=C(NCCSc1ccccc1)c1ccccc1Cl,-13,1%,2.8µM*,17,2%,-2
Fc1ccc(CSc2ccc(-c3cccs3)nn2)cc1,5,-2%,10µM*,-8,-1%,5
O=C(C=Cc1ccccn1)c1ccccc1O,-3,.,-43%,-27,.,-1
CCOC(=O)c1ccccc1NC(=O)N1CC(C)Oc2ccc(C)cc21 (configuration not stated),.,0%,.,?,.,.
COc1ccc(/C=C2\SC(=S)N(CCCC(=O)Nc3ccc(C(=O)O)cc3)C2=O)cc1OC,-5,-3%,-65%,-24,.,-4
CCn1cnc2cc(NC(=O)c3ccc(C)cc3)ccc21,?,1%,4.5µM*,.,.,7
Clc1ccc(SCc2cn3ccccc3n2)cc1,-2,0%,5.6µM*,-8,-4%,0
Cc1cc(C(=O)Nc2ccc(S(=O)(=O)Nc3onc(C)c3C)cc2)c(C)o1,-10,4%,-1%,-4,-5%[46.1 µM],-2
